This is part of a sample that, as a whole, favours compounds with a hit. Of some 83,000 tested, about 20% had one in any assay.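 Compound tested at a single concentration for 48 hours in 96-well plates; a percent growth value below 10 was scored as active.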 Active and inactive are the calls of the source.
System: SN12C renal
Experiment: NCI-60 one-dose screen, 48 h (100 = growth as untreated, 0 = no growth, -100 = all killed)
Conditions: 10 µM unless noted

Row | SMILES | growth
1 | O=C(Nc1ccc(O)cc1)C(Cl)(Cl)Cl | 95.4% (inactive)
2 | CCCOC(=O)N[C@H]1CCc2c(Br)c(OC)c(OC)c(OC)c2-c2ccc(SC)c(=O)cc21 | 14.1% (inactive)
3 | CCOC(=O)[C@@H](C)C[C@H](Cc1ccccc1)NC(=O)c1csc([C@@H](C[C@H](C(C)C)N(C)C(=O)[C@@H](NC(=O)[C@H]2CCCCN2C)C(C)(C)CC)OC(C)=O)n1 | 9.13% (active)
4 | CN1CC(CNC(=O)OCc2ccccc2)CC2c3cccc4c3c(cn4C)CC21 (configuration not stated) | 45% (inactive)
5 | COc1ccc(NC([Se])=NC23CC4CC(CC(C4)C2)C3)cc1 | 4.39% (active)
6 | ClCCN(CCCl)c1ccc(/C=N\N=C\c2ccc(N(CCCl)CCCl)cc2)cc1 | 36.3% (inactive)
7 | C[C@@]12CC=C3c4nc(Nc5cccc(O)c5)sc4CC[C@]3(C)[C@H]1CC[C@]1(C)C(=O)CC[C@@H]21 | 46.5% (inactive)
8 | O=[N+]([O-])/C=C\c1ccc(Cl)c(Cl)c1 | 77.5% (inactive)
9 | CC(C)OC(=O)[C@H](C)NP(=O)(Oc1ccccc1)C1CCCN(O)C1=O (some centres not stated) | 99.2% (inactive)
10 | COC(=O)CCC1=C(C)c2cc3[n-]c(cc4nc(cc5[n-]c(cc1n2)c(CCC(=O)OC)c5C)C=C4C)cc3C.[Cd+2] | 71.2% (inactive)
11 | C=CCn1cc(C=C2C(=O)N(C)C(=O)N(C)C2=O)c2ccccc21 | 102% (inactive)
12 | COC(=O)[C@@H](C)C[C@H](Cc1ccccc1)NC(=O)c1nc([C@@H](C[C@H](C(C)C)N(C)C(=O)[C@@H](NC(=O)[C@H]2C[C@H](O)CCN2C)C(C)C)OC(C)=O)sc1C(C)C | 7.67% (active)
13 | N#CC1C(C#N)C2CCC1C1C2N1c1ccccc1 (configuration not stated) | 99.5% (inactive)
14 | CC(C)(NC(=O)O[C@@H]1CN2CCC1CC2)c1csc(-c2ccc(F)cc2)n1 | 95.4% (inactive)
15 | CCC(C)(C)[C@H](NC(=O)[C@H]1CCCCN1C)C(=O)N(C)[C@H](C[C@@H](OC(C)=O)c1nc(C(=O)N[C@@H](Cc2ccccc2)C[C@H](C)C(=O)O)cs1)C(C)C | 17.5% (inactive)
16 | C[C@]12CCc3sc(-c4ccccc4O)nc3C1=CC[C@@H]1[C@@H]2CC[C@]2(C)C(=O)CC[C@@H]12 | 101% (inactive)
17 | CCOC(=O)N1CC1 | 95.8% (inactive)
18 | N#CC1(C#N)C(c2ccc(N(CCCl)CCCl)cc2)OC23CCCCC2C1(C#N)C(=N)O3 (configuration not stated) | 69.1% (inactive)
19 | C=CCCCN=C=S | 60.1% (inactive)

Row | SMILES | growth
20 | Cc1cccc(N2CCN(C(C)C#N)CC2)c1 (configuration not stated) | 103% (inactive)
21 | O=C(Nc1ccc([N+](=O)[O-])cc1)C(Cl)(Cl)Cl | 95.3% (inactive)
22 | COP(=S)(N1CC1)N1CC1 | 112% (inactive)
23 | O=C(N/N=C\c1ccc(N(CCCl)CCCl)cc1)c1cccc([N+](=O)[O-])c1 | 88.9% (inactive)
24 | CC(=O)OC[C@]1(C)C=C2C(=O)[C@](C)(O)C3(CC3)C(C)=C2[C@H]1O | -5.94% (active)
25 | CS(=O)(=O)CCN1CC2CCCC(C2)C1 | 98.2% (inactive)
26 | CCOC(=O)[C@@H](C)C[C@H](Cc1ccccc1)NC(=O)c1csc([C@@H](C[C@H](C(C)C)N(C)C(=O)[C@@H](NC(=O)[C@H]2C[C@H](O)CCN2C)C(C)C)OC(C)=O)n1 | 20.6% (inactive)
27 | CNCc1cccnc1 | 111% (inactive)
28 | Cn1cc(C=O)c2nccnc21 | 104% (inactive)
29 | Cc1cc(N(CCCl)CCCl)ccc1C=Nc1ccccc1-c1ccccc1 | 54.8% (inactive)
30 | CNC(=O)Oc1ccc2c(c1)OCO2 | 99.7% (inactive)
31 | COc1ccc(N(CC(=O)NCCC[Te]c2ccccc2)C(=O)CCSC2=C(C)C(=O)c3ccccc3C2=O)cc1 | -8.2% (active)
32 | Cn1cccc1C1CC(=O)N(CCC[Se]C#N)C1=O (configuration not stated) | -3.67% (active)
33 | CC1(C)[C@H](O)[C@H](F)C[C@@]2(C)Oc3ccc(C(=O)Nc4ccc5c(c4)NC(=O)C54CCN(CCCCC#N)CC4)cc3C[C@H]12 | 69.9% (inactive)
34 | CCOC(=O)[C@@H](C)C[C@H](Cc1ccccc1)NC(=O)c1nc([C@@H](C[C@H](C(C)C)N(C)C(=O)[C@@H](NC(=O)[C@H]2CCCCN2C)C(C)C)OC(C)=O)sc1CCOCc1ccccc1 | -58.9% (active)
35 | C[C@]12CCc3sc(-c4cccc(F)c4)nc3C1=CC[C@@H]1[C@@H]2CC[C@]2(C)C(=O)CC[C@@H]12 | 42.9% (inactive)
36 | COC(=O)[C@H](C[C@H](Cc1ccccc1)NC(=O)c1csc([C@@H](C[C@H](C(C)C)N(C)C(=O)[C@@H](NC(=O)[C@H]2CCCCN2C)C(C)C)OC(C)=O)n1)NC(=O)OCc1ccccc1 | 9.35% [8.5 µM] (active)
37 | C[C@]12CC[C@H]3[C@@H](C[C@@H]4SC(Nc5ccccc5)=N[C@@]45CC(O)CC[C@]35C)[C@@H]1CCC2O (some centres not stated) | 10.1% (inactive)

Reference: PubChem BioAssay (NCI)
